A short description of test [1]: compounds binding Alexa647 anti-His antibody – biochemical, small-molecule microarray, 635 nm fluorescence, artefact control for SMM control protein annotation, primary screen (AID 1128).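 Note: score merges feature fluorescence with signal-to-noise for each printed compound spot.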 Particulars: higher = more signal.
The test system of test [2] is Human papillomavirus type 1a E7 protein (residues 1-88). The test is described as follows: HPV1a E7 small-molecule binders, primary screen, biochemical, small-molecule microarray, residues 1-88, 635 nm (AID 1129). As to conditions: small-molecule microarray binding, fluorescence 635 nm; higher = more signal.
Test [3] deals with Focal adhesion kinase 1 (Homo sapiens) (UniProt Q05397). Briefly: PTK2 protein binding on printed compound slides – biochemical, small-molecule microarray, 635/667 nm fluorescence, BSA, DTT, primary screen (AID 1130).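 Note: composite of spot emission at 667 nm and signal to noise over triplicate slides.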 As to conditions: 635 nm fluorescence, higher = more signal.
Focal adhesion kinase 1 (Homo sapiens), sequence (Q05397 whole entry, looked up): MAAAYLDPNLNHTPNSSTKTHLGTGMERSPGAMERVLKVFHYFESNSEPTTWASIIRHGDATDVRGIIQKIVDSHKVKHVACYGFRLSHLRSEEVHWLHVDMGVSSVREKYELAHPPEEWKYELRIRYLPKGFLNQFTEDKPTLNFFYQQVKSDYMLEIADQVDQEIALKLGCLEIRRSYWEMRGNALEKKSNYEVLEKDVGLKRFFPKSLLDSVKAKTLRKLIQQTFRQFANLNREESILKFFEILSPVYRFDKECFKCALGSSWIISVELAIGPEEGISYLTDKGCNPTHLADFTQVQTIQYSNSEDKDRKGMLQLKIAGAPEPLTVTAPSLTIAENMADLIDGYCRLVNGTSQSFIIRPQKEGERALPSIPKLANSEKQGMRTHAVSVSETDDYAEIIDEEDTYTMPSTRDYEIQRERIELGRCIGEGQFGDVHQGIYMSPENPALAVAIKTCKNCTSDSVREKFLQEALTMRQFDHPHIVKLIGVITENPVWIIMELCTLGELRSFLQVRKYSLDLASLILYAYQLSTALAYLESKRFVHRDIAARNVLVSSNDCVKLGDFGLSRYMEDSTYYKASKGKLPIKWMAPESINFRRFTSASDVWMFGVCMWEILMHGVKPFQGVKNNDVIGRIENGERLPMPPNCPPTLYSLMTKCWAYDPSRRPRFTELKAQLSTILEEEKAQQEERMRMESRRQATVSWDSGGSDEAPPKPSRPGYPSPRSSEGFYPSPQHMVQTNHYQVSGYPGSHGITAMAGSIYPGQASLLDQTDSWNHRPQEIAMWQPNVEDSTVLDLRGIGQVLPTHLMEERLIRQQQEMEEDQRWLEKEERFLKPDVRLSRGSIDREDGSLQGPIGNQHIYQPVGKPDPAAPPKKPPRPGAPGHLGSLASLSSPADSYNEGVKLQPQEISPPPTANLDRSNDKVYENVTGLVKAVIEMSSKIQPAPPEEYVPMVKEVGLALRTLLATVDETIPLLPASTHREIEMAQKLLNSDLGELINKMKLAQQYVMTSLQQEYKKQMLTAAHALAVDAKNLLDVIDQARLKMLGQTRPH
Test [4] has as its system Fibrinogen (Alexa647-labelled). The test is described as follows: Alexa647-fibrinogen binding to printed small molecules – biochemical, small-molecule microarray, 635/667 nm fluorescence, artefact control for SMM control-protein annotation, profiling panel (AID 1131).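 Note: z-score merges 667 nm fluorescence with per-spot signal-to-noise over triplicate slides.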 As to conditions: fibrinogen-A647 binding fluorescence, higher = more signal.
For test [5], the target named is Follistatin (Homo sapiens) (UniProt P19883). The test is described as follows: FST protein binding to printed compounds – biochemical, small-molecule microarray, 635/667 nm fluorescence, primary screen (AID 1132). As to conditions: 635 nm fluorescence, higher = more signal.
Follistatin (Homo sapiens), sequence (P19883 whole entry, looked up): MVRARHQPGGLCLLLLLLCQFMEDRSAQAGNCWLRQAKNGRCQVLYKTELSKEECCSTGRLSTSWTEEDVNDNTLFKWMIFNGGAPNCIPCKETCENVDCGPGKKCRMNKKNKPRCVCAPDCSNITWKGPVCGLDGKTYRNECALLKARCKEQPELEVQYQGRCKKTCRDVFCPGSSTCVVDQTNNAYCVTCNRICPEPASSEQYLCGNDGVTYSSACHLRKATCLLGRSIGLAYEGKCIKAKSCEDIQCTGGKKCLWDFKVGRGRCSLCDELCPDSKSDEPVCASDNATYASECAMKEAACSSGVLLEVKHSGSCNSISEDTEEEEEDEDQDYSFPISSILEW
The target of test [6] is Fibroblast growth factor 2 (Homo sapiens) (UniProt P09038). The test is described as follows: basic fibroblast growth factor binding to printed compounds – biochemical, small-molecule microarray, 635/667 nm fluorescence, primary screen (AID 1133). Particulars: FGF2, fluorescence 635/667, higher = more signal.
Fibroblast growth factor 2 (Homo sapiens), sequence (P09038 whole entry, looked up): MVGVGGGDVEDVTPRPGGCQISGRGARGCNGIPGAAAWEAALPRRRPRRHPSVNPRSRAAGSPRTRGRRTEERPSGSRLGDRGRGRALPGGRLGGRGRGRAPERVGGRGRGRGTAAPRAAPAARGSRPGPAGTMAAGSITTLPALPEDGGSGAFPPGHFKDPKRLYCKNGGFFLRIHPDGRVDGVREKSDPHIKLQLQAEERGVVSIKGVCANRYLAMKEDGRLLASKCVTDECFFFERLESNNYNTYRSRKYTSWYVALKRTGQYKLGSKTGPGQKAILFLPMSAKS
Test [7] in a line: JC-1 mitochondrial potential readout, lung cancer cells – cell-based, A549, JC-1 fluorescence, basal, 24 h, 100 nL, profiling panel (AID 1138).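 Note: A549 lung adenocarcinoma cells under basal conditions with no added stimulus; test concentration not given here.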 Particulars: higher = more signal.
The subject of the next test is Lefty1. Briefly: Lefty1 protein binding to printed compounds – biochemical, small-molecule microarray, 635/667 nm fluorescence, primary screen (AID 1139). As to conditions: fluorescence 635/667, higher = more signal.
In test [8] the test system is wheat germ agglutinin (Triticum aestivum), Alexa647-labelled. Briefly: Alexa647-WGA lectin binding to printed small molecules – biochemical, small-molecule microarray, 635/667 nm fluorescence, artefact control for SMM control-protein annotation, profiling panel (AID 1140).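 Note: score merges 667 nm feature emission with signal to noise over triplicate slides.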 Particulars: WGA-A647 binding, 635 nm fluorescence, higher = more signal.
In test [9] the target is Luciferin 4-monooxygenase (Photinus pyralis) (UniProt P08659). The test is described as follows: inhibition of purified Photinus pyralis luciferase – biochemical, luminescence, purified enzyme, 2006 set, primary screen (AID 1141).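 Note: cell-free assay with purified firefly luciferase at 100 ng per well in PBS; test concentration not given here.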 Particulars: purified firefly luciferase, SteadyGlo luminescence, 30 min; higher = more signal, called active from +8 up or from −8 down.
Luciferin 4-monooxygenase (Photinus pyralis), sequence (P08659 whole entry, looked up): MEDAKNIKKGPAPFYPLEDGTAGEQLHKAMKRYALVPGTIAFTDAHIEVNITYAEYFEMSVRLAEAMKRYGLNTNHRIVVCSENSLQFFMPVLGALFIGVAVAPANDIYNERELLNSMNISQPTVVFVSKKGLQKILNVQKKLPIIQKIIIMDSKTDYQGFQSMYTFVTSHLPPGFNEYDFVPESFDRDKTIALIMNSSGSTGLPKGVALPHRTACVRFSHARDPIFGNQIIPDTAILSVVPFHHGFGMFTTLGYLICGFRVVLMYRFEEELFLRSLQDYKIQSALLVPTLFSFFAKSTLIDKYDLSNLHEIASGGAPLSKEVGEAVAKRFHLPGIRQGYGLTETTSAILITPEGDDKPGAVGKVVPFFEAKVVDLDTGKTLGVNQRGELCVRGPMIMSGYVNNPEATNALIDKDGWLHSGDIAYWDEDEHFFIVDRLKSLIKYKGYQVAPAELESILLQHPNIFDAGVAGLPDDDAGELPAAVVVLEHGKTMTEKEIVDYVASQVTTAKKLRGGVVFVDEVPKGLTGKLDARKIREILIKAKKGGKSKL
Test [10] relates to Wnt5a (protein binding on small-molecule microarray). The test is described as follows: small molecules binding Wnt5a protein – biophysical, small-molecule microarray, 635/667 nm fluorescence, primary screen (AID 1142).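 Note: fluorescence read at 667 nm with signal to noise per printed feature.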 As to conditions: 635 nm fluorescence, higher = more signal.
The nature of test [11]: ATP-based viability of Huh7 replicon cells – cell-based, CellTiter-Glo luminescence, basal, 48 h, cytotoxicity control for HCV replication inhibitor project, primary screen (AID 1143).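 Note: Huh7 hepatoma cells carrying a hepatitis C replication reporter with no stimulus; test concentration not given here.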 As to conditions: higher = more signal, called active from +8 up or from −8 down.
The nature of test [12]: basal CRE-LacZ reporter activity in PC12 – cell-based, unstimulated, primary screen (AID 1145). As to conditions: no forskolin, luminescence, 4.5 h, higher = more signal, called active from +8 up or from −8 down.
Test [13] is described as follows: forskolin-driven CRE-LacZ activity in PC12 – cell-based, CRE-LacZ reporter, forskolin-stimulated, primary screen (AID 1146).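 Note: PC12 cells with 6xCRE LacZ reporter stimulated by forskolin 10 µM; beta-galactosidase reporter signal reflecting CREB driven transcription.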 As to conditions: luminescence, 4.5 h, higher = more signal, called active from +8 up or from −8 down.
The target of test [14] is Streptavidin (Streptomyces avidinii) (UniProt P22629). The test is described as follows: compounds binding control protein streptavidin – biophysical, small-molecule microarray, 635/667 nm fluorescence, artefact control for SMM compound annotation, primary screen (AID 1147).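 Note: signal reflects streptavidin binding to arrayed compounds as a control protein.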 As to conditions: higher = more signal.
Streptavidin (Streptomyces avidinii), sequence (P22629 whole entry, looked up): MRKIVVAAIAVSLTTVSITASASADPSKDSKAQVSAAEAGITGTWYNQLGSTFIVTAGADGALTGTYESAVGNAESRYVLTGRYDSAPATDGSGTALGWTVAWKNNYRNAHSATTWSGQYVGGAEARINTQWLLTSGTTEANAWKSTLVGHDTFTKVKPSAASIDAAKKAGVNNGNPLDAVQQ
Test [15] is described as follows: probe aInhba binding on compound microarray – biochemical, small-molecule microarray, 635/667 nm fluorescence, primary screen (AID 1148).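 Note: score merges 667nm spot fluorescence with signal-to-noise for antibody binding to printed compounds.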 Particulars: higher = more signal.
Test [16] concerns the target Torsin-1A (Homo sapiens) (UniProt O14656). Briefly: TOR1A wild-type binding on microarray – cell lysate, small-molecule microarray, lysate, 635/667 nm, primary screen (AID 1149). Particulars: COS7 hTOR1A-WT lysate, 635 nm fluorescence, higher = more signal.
Test [17] has the same target. Briefly: torsin A mutant lysate binding on microarrays – cell lysate, small-molecule microarray, COS7 lysate, 635/667 nm fluorescence, primary screen (AID 1150).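 Note: score pools 667 nm emission and signal to noise measuring lysate protein binding.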 As to conditions: COS7 hTOR1A mutant lysate, 635 nm fluorescence, higher = more signal.
The test system of test [18] is Sonic hedgehog protein (Shh). The test is described as follows: Sonic hedgehog microarray binding compounds – biochemical, small-molecule microarray, 635/667 nm fluorescence, primary screen (AID 1151).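 Note: Shh protein binding to compounds spotted on small-molecule microarray slides; score combines spot fluorescence intensity with signal-to-noise across triplicate slides.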 As to conditions: 635 nm fluorescence, higher = more signal.

Activity calls are given as the source filed them.

The text below walks through data of PubChem BioAssay.

Torsin-1A (Homo sapiens), sequence (O14656 whole entry, looked up): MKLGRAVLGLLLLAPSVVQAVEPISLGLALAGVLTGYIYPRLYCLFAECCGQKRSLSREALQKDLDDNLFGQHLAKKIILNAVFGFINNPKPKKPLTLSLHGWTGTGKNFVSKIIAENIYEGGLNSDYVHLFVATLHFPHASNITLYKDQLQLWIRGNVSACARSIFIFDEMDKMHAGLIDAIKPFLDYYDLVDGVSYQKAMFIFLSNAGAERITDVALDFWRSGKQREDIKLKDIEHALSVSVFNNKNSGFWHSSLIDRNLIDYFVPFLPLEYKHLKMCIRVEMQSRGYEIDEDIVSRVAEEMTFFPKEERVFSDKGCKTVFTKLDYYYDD

For `CO[C@@H]1COC(=O)[C@H](COCc2ccccc2)NC(=O)CC=C[C@@H](C)[C@H](OC)COC(=O)[C@H](COCc2ccccc2)NC(=O)CC=C[C@H]1C`, the composite z-score in test [1] is -0.156; in test [2], -0.47; in test [3], -0.0624; in test [4], -0.201; in test [5], 0.59; in [6], 0.622. Also, the composite z-score in the test with Lefty1 was 0.886; in [8], -0.915; in [10], 0.0648; in test [14] it was -0.405; in [15] it was -0.2; with Torsin-1A (Homo sapiens) [16] it was 0.692. For the same compound, the figures for the composite z-score (with Torsin-1A (Homo sapiens) [17]; in test [18]) were 0.209 and 0.839, respectively. The z-score in [7] was 0.952; in test [9] it was -0.901 (inactive); in test [11] it was -0.853 (inactive); in [12], 0.336 (inactive); in test [13], -0.401 (inactive).
On to `COC(=O)C1=C(C)N(Cc2ccccc2)c2c(C(=O)OC)c(C(=O)OC)c(C(=O)OC)c(=O)n2[C@@H]1c1ccccc1`, for which the composite z-score is -0.0074 in [1]; 0.436 in [2]; 0.39 in test [3]; 0.437 in [4]; 0.321 in test [5]; 0.528 in [6]. The composite z-score worked out at 0.27 in the test on Lefty1; 0.292 in [8]; 0.191 in test [10]; 0.125 in test [14]; 0.0503 in test [15]; 0.285 with Torsin-1A (Homo sapiens) [16]. Moreover, the composite z-score with Torsin-1A (Homo sapiens) [17] is 0.505; in test [18], 0.426. Moreover, the z-score in test [7] is 0.813; in [9], -1.01 (inactive); in test [11] it was -0.233 (inactive); in test [12], 4.26 (inactive); in test [13] it was -1.23 (inactive).
Take `C=CCN1C(=O)[C@]2(O[C@H](CCn3cc(CCO)nn3)[C@@H]([Si](C)(C)c3ccc(OC)cc3)[C@@H]2C)c2cc(NC(=O)c3ccc(OC)cc3)ccc21`: the composite z-score in test [1] was 0.94; in test [2], 1.14; in [3], 0.611; in test [4], 0.708; in test [5], 1.35; in [6], 1.2. Further, the composite z-score in the test with Lefty1 is 1.01; in [8] it was 0.816; in [10], 0.46; in test [14] it was 0.132; in [15] it was -0.0598; with Torsin-1A (Homo sapiens) [16], 1.06. The values for the composite z-score (in the test with Torsin-1A (Homo sapiens) [17]; in test [18]) were 0.66 and 1.61, respectively. In addition, the z-score in test [7] was 2.37; in [9] it was -2.28 (inactive); in test [11], -4.16 (inactive); in test [12] it was 7.29 (inactive); in test [13], -1.63 (inactive).
`C=C(CCCC)C(=O)CC[C@@H](OC(=O)c1cccnc1)c1cccc(OCCO)c1`: the composite z-score was 0.419 in test [1]; -0.411 in [2]; 0.533 in test [3]; 0.314 in [4]; 0.674 in test [5]; 1.14 in test [6]. Also, the composite z-score with Lefty1 was 0.779; in test [8], 0.59; in test [10], 0.38; in test [14], -0.0743; in [15], -0.0762; with Torsin-1A (Homo sapiens) [16], 1.08. The composite z-score in the test with Torsin-1A (Homo sapiens) [17] was 0.0906; in [18] it was 1.17. The z-score in test [7] was 3.35; in [9] it was -3.06 (inactive); in test [11], -1.85 (inactive); in test [12], 17.7 (active); in [13], -0.315 (inactive).
Regarding `CCCCO[C@H]1C[C@H]2C(Br)=C[C@@]1(CO)C(=O)[C@]21CO1`, the composite z-score in [1] was -0.487; in test [2], -0.153; in test [3], 0.692; in test [4] it was -0.46; in test [5], 0.452; in test [6] it was 0.0225. In addition, the composite z-score with Lefty1 was 0.641; in test [8], -0.283; in [10], -0.112; in test [14], -0.0819; in test [15], 0.0714; in the test with Torsin-1A (Homo sapiens) [16] it was 0.0005. Also, the composite z-score with Torsin-1A (Homo sapiens) [17] worked out at 0.281; in test [18], 0.536. The z-score in [7] was 0.826; in test [9] it was -0.553 (inactive); in test [11], -0.483 (inactive); in test [12], 0.577 (inactive); in test [13] it was -0.67 (inactive).
